About 10 (0.8%) of roughly 1,200 compounds were called active. Roughly 4% stayed inconclusive and do not appear here. This is one part of a sample in which actives are shown more often than they occur. Values without a mark were called inactive. The call rests on the fitted dose curve; in most records, active means well fitted inhibition curve with a large enough effect; inconclusive means small, poorly fitted or top-dose-only effect; inactive means no such curve, though single readings can be large or run the other way.
On the % scale 0 is the no-effect control and ±100 the full control effect; potency means the concentration at half of the fitted maximal effect.

The assay is described as follows: qHTS Assay to Find Inhibitors of Chronic Active B-Cell Receptor Signaling: Hit Validation in OCI-Ly3 Assay. The note with it: OCI-Ly3 IkB-luciferase reporter, Chroma-Glo luminescence, 4 h; series mostly up to 46.1 µM; activity change, negative = inhibition: at the top concentration. The text has this:
Diffuse large B-cell lymphoma (DLBCL) is the most common category of non-Hodgkin lymphoma, with ~20,000 new cases per year in the United States. DLBCL should be regarded as a collection of different neoplasms. Microarray gene expression analysis has defined two principal types of DLBCL, named for their similarity to normal B cell stages or activation states: a germinal center B-cell (GCB) type, and an activated B-cell (ABC) type. In ABC-DLBCL, a constitutive high-level activity of the NF-kappaB family of transcription factors has been observed (1) and NF-kappaB target genes are more highly expressed in ABC primary tumors than in GCB tumors. Functional studies have shown a constitutive high-level activity of the IkappaB (inhibitor of kappa-B) kinase (IKK) complex. […] Further analysis of DLBCL primary tumors for NF-kappaB target gene expression imply that although CARD11 is required for constitutive IKK activity in all ABC-DLBCL lines, mutations in CARD11 may be the root cause of IKK activation only in lines or tumors with such mutations. In other words, CARD11 mutations may explain NF-kappaB activation in only 10% of ABC-DLBCL cases. […] This process has been termed 'chronic active BCR signaling' (CABS). The goal of this screen is to find small-molecule inhibitors of the CABS pathway found in ABC-DLBCL lines using a cell-based assay that measures IkappaBalpa stability, which has already been extensively validated in the OCI-Ly3 line (PubChem AID:445; REF: 4). […] Hits from the primary screen were tested in this selectivity secondary assay. NIH Molecular Libraries Probe Production Network [MLPCN] NIH Chemical Genomics Center [NCGC] MLPCN Grant: R03 DA031086 PI Name: Dr. R. Eric Davis
Cells were seeded in 1536-well plates at 5000 cells/3ul in IMDM medium containing 0.5% FBS, w/o phenol red, L-glutamine, 25 mM HEPES, 3 mg/ml sodium bicarbonate. After centrifugation for 1 min. at 1000 rpm, 23 nl of compounds or DMSO were delivered to each well using a pin tool. Then 1ul 80ng/ml doxycycline was dispensed into white solid 1536-well plates and the plates were incubated at 37C/5% C02 in a cell incubator for 4 hrs. Then 4 ul Chroma-Glo luminescent substrate mix (Promega) was added to each well. The plate was incubated at R.T. for 10-15 min. The plates were measured on a ViewLux plate reader for green luminescence (540/20 nm filter) and red luminescence (618/8 nm filter). The green and red luminescent signals were corrected for red and green luminescence filter overlap using previously determined filter calibration constants (determined using the procedure outlined in the Promega Technical Manual). The %Activity was determined from the ratio of corrected green/red luminescent values. Green luminescent and ratio %Activity was determined by normalizing to the difference in signal between basal cells (0% Activity) and cells incubated with 10 uM of the proteasome inhibitor MG-132 (100% Activity). Red luminescent %Activity was normalized to the difference between red luminesence in basal cells (0%Activity) and zero luminescence (-100% Activity). Concentration-response curves were fitted to the signals arising from the green luminescence (I-kappa-B-alpha-luciferase fusion; IkB-luc) and the red luminescence (unfused luciferase; luc) as well as the calculated ratio. The concentration-effect curves were then classified based on curve quality (r2), response magnitude and degree of measured activity. Compounds were then categorized based on their concentration-response curves for all three datasets (Ikb-luc, luc and ratio).
In the case of `Cc1[nH]n(C(N)=S)c(=O)c1N=Nc1ccc2ccccc2c1`, the “activity change, negative = inhibition” value was -3.53%. Regarding `CC1=CC(C)(C)N2C(=O)C(=O)c3cc(OC(=O)c4ccco4)cc1c32`, the “activity change, negative = inhibition” value is -12.4%. As for `COCCN(Cc1cc2cc(C)cc(C)c2nc1Cl)C(=O)Nc1ccccc1`, the “activity change, negative = inhibition” value is -1.1%. Regarding `CCOc1ccc(N(CC(=O)Nc2ccccc2OC)S(=O)(=O)c2ccccc2)cc1`, the “activity change, negative = inhibition” value was -3.72%. As to `O=C(Nc1ccc(N2CCN(C(=O)c3ccc(Cl)cc3)CC2)cc1)c1ccc([N+](=O)[O-])o1`, the Potency is 16.4 µM (active). For `CCOC(=O)C1CCN(S(=O)(=O)c2c(Cl)ccc3nonc23)CC1`, the “activity change, negative = inhibition” value is 1.28%. As for `O=C(/C=C/c1ccccc1Cl)c1cccnc1`, the “activity change, negative = inhibition” value was -0.735%. On the same count and under the same terms, with `Cc1ccc2nc(NC(=O)c3ccccn3)sc2c1` the figure was 14.4%; with `Oc1ccccc1/C=N/Nc1ccnc(SCc2ccccc2)n1`, 0.375%; with `Cc1ccccc1NC(=S)N=Nc1c(O)n(C)c2ccc(S(=O)(=O)N3CCOCC3)cc12`, -18.4%. In the case of `O=C(O)c1ccc(CSc2nnc(-c3ccco3)o2)cc1`, the “activity change, negative = inhibition” value was -0.305%.

As for `Cc1[nH]n(C(N)=S)c(=O)c1N=Nc1cccc(Cl)c1`, the Potency is 20.6 µM (active). As for `COc1cc2c(cc1OC)-c1cc(NC3CCCC3)nc(=O)n1CC2`, the “activity change, negative = inhibition” value is -0.848%. Regarding `C#CCOc1ccc(C2C3=C(COC3=O)Nc3cc4c(cc32)OCO4)cc1OC` (centres undefined), the “activity change, negative = inhibition” value is -3.1%.

Regarding `CCN1C(=O)c2cccc3c(NC(=O)c4ccc(OC)c(OC)c4)ccc1c23`, the “activity change, negative = inhibition” value was -6.01%. `Cc1cccc(N(C)S(=O)(=O)c2ccc(-c3cnc(C4CC4)o3)cc2)c1`: the “activity change, negative = inhibition” value is -6.59%. With `COc1cc2c(c(OC)c1OC)-c1ccc(OC)c(=O)cc1[C@@H](N(C)CC#CCO)CC2`, the “activity change, negative = inhibition” value was -1.53%. Consider `COc1cc2c(cc1OC)C(c1cc3cc(OC)c(OC)cc3[nH]c1=O)N(C(=O)C1CC1)CC2` (centres undefined), for which the “activity change, negative = inhibition” value is -0.249%. For the molecule `COc1ccc(C2=NC(C)(C)Cc3cc(OC)c(OC)cc32)cc1OC`, the “activity change, negative = inhibition” value was 0.417%. Take `Cc1c(CCC(=O)N[C@@H](CCCNC(N)=O)C(=O)O)c(=O)oc2cc3oc4c(c3cc12)CCCC4`: the “activity change, negative = inhibition” value is -0.014%.

Take `COc1cc2c(cc1OC)-c1cc(NC3CCCCC3)nc(=O)n1CC2`: the “activity change, negative = inhibition” value is -0.939%. Regarding `Cc1c(C(=O)OCC(C)C)[nH]c2c1C(=O)CC(c1cccs1)C2` (centres undefined), the “activity change, negative = inhibition” value was -0.184%.

`COC(=O)Nc1nc(-c2ccccc2)c(C(=O)c2ccc(Cl)cc2)s1`: the “activity change, negative = inhibition” value is -1.03%. As to `Cc1ccc2nc(SCC(=O)Nc3cc(C(F)(F)F)ccc3N3CCOCC3)[nH]c2c1`, the “activity change, negative = inhibition” value is -7.54%. `NC(=S)N/N=C1\CC(c2ccc3c(c2)OCCCO3)Oc2ccc(F)cc21` (centres undefined): the “activity change, negative = inhibition” value is -4.5%. For the molecule `CCC1=Nc2cc(C(=O)NCc3ccco3)ccc2Sc2ccccc21`, the “activity change, negative = inhibition” value is -2.12%. On the same count and under the same terms, with `COc1cc(OC)cc(C(=O)NCC(=O)N2CC=C(c3ccccc3)CC2)c1` the figure was -2.46%; with `O=C(c1ccc(Cl)cc1)c1cc([N+](=O)[O-])ccc1N1CCOCC1`, -4.74%. Regarding `CCO[C@H]1OC(C(=O)NCc2nc3ccccc3[nH]2)=C[C@@H](C2CC2)[C@@H]1CCCO`, the “activity change, negative = inhibition” value is -0.732%. For the molecule `COc1cccc(CSc2nc3ccccc3cc2C=O)c1`, the “activity change, negative = inhibition” value was -1.56%. Regarding `CCOC(=O)CSc1nc(C)c2cccc(C)c2n1`, the “activity change, negative = inhibition” value is 0.225%. `CCN(CC)c1ccc2c(C)c(CO)c(=O)oc2c1`: the “activity change, negative = inhibition” value is -0.0824%. With `COc1ccc(/C=C/C(=O)c2cc(F)ccc2OC(=O)c2ccc(OC)c(OC)c2)cc1OC`, the “activity change, negative = inhibition” value is -5.26%. For `O=C(/C=C/c1cccc(Cl)c1)c1nc2ccccc2[nH]1`, the “activity change, negative = inhibition” value was 0.678%. As for `O=C(N/N=C/c1cccs1)c1cc(-c2ccncc2)nc2ccccc12`, the “activity change, negative = inhibition” value is -3.1%. Regarding `COc1ccccc1-c1cc(C(=O)NCCc2ccccc2)no1`, the “activity change, negative = inhibition” value is -4.78%. With `CCOC(=O)c1c(C)sc2c1N(C(C)=O)c1cc(Cl)ccc1S2`, the “activity change, negative = inhibition” value was -1.47%. For the molecule `COc1ccc(/C=C/C(=O)c2cc(Br)ccc2OC(=O)c2ccco2)cc1OC`, the “activity change, negative = inhibition” value was -26.8%. Turning to `COc1cc(C(=O)N2CCN(c3cc(Cl)ccc3Cl)CC2)cc(OC)c1OC`, the “activity change, negative = inhibition” value was -4.65%. In the case of `CCn1c(O)c(N=NC(=S)NCC2CCCO2)c2ccccc21` (centres undefined), the Potency was 20.6 µM (active). Regarding `COc1ccc(Nc2nc(-c3c(C)nc4ncccn34)cs2)cc1`, the “activity change, negative = inhibition” value was -6.49%.

Turning to `COc1cc(C(=O)Nc2nc(C)c(Cc3ccc4c(c3)OCO4)s2)cc(OC)c1OC`, the “activity change, negative = inhibition” value was -6.45%.

For the molecule `O=C(Nc1ccc(N2CCCC2)cc1)c1cc(Cl)ccc1Cl`, the “activity change, negative = inhibition” value is -1.28%. For the molecule `COC(=O)c1ccc(C)c(NS(=O)(=O)c2ccc3c(c2)OCCO3)c1`, the “activity change, negative = inhibition” value is -3.3%.

On to `Nc1ncnc2c1ncn2C1OC(C(=O)NC2CC2)C(O)C1O` (centres undefined), for which the “activity change, negative = inhibition” value was -1.22%. The same measure, in the same setting: with `CCOC(=O)c1c(C)oc2c1cc(NS(=O)(=O)c1ccc(C(=O)O)cc1)c1ccccc12` the figure was -5.36%. Turning to `CCOc1cc(/C=C(/C#N)C(=O)Nc2ccc(O)cc2)cc(Br)c1O`, the “activity change, negative = inhibition” value is -11.9%. On to `COc1ccc(C=C2c3ccccc3C(=O)c3ccccc32)c(OC)c1`, for which the “activity change, negative = inhibition” value was -2.64%. Take `Cc1ccc(NC(=S)NNC(=S)Nc2ccc(C)cc2C)cc1`: the “activity change, negative = inhibition” value is -5.8%. On to `Cc1ccc(/C=N/NC(=O)c2n[nH]c3c2CCCC3)cc1`, for which the “activity change, negative = inhibition” value was -1.46%. As to `Cc1ccccc1Nc1c(N)c(=O)oc2ccccc12`, the “activity change, negative = inhibition” value is -0.754%. In the case of `Cc1cc(Cl)n2c(nc3ccccc32)c1C#N`, the “activity change, negative = inhibition” value was -0.275%. As to `CCOc1c(OC)cccc1C1CC(=O)Nc2cc(OC)c(OC)cc21` (centres undefined), the “activity change, negative = inhibition” value is -0.312%.

Turning to `COc1ccc(C(=O)/C=C/c2ccc(OC)c(Cn3nnc4ccccc43)c2)cc1`, the Potency was 16.4 µM (active).

(Values after PubChem BioAssay AID651567 (National Center for Advancing Translational Sciences (NCATS), 2012).)
